Assay outcomes from PubChem BioAssay.
FLuc counter: qHTS profiling assay for firefly luciferase inhibitor/activator using purifed enzyme and Km concentrations of substrates (counterscreen for miR-21 project); Luciferin 4-monooxygenase (Photinus pyralis), P08659; purified FLuc, Km substrates, luminescence inhibition; Potency, µM (highest dose often 57.5 µM), for inactives: at the highest dose activity change, negative = inhibition, usual class: inhibitors; actives 6.9% (n = 360,000);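 also: plate controls were vehicle for no effect and reference inhibitor for full effect; nearly all actives have a fitted effect of over 55% in size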
Target sequence (P08659 whole entry, looked up): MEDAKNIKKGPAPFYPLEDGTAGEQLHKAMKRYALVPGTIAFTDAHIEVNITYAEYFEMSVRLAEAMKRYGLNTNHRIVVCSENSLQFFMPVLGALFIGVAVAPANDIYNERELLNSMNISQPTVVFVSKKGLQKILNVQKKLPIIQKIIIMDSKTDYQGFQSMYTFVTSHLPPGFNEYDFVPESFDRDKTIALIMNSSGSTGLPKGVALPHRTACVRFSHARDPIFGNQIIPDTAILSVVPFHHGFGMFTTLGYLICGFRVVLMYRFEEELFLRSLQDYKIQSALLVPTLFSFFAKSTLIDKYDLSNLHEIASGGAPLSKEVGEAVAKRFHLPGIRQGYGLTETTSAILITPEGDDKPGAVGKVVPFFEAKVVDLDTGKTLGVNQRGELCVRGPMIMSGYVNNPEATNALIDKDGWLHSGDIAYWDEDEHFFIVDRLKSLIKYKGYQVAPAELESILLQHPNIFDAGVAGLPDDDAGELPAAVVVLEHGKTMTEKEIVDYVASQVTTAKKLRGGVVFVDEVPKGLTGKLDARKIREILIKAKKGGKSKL
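Purified P. pyralis luciferase (10nM final) with 10uM D-luciferin and 10uM ATP (Km levels) in 50mM Tris acetate pH 7.5, 10mM Mg acetate, 0.01% Tween-20, 0.05% BSA; qHTS 6-point titration, ~60 µM downward; luminescence read.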
Rab9 promoter act: qHTS Assay for Rab9 Promoter Activators | Huh7 Rab9 promoter-luciferase reporter, luminescence, 24 h | Potency, µM (top dose mostly 9.22 µM), without a hit: at the highest dose activation, negative = inhibition, most hits filed as activators | AID 485297, 2010 | actives 2.8% (n = 320,000); also: % of control where 0% means no effect; nearly all actives have a fitted effect of over 60% in size
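Stable Rab9-luc Huh7, 1500 cells/well, 2 h settle; cmpd in DMSO, 24 h, 37 °C/5% CO2; luciferase reagent 10 min RT; luminescence.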
NPC1 prom act: qHTS Assay for NPC1 Promoter Activators | Huh7 NPC1 promoter luciferase reporter, 24 h | Potency, µM (highest dose often 9.22 µM), for inactives: at the highest dose activation, usual class: activators | actives 2.4% (n = 320,000) | AID 485313, 2010; also: % of control where 0% means no effect; nearly all actives have a fitted effect of over 60% in size
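Stably transfected Huh7 (NPC1 promoter→luciferase), 1500 cells/well in Opti-MEM + 10% FBS, 2 h settle, then compound 24 h at 37 °C. Luminescence after 10 min with Amplite reagent.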
Luc counter: Counterscreen for Luciferase (Kinase-Glo TM) Inhibition; Luciferin 4-monooxygenase (Photuris pensylvanica), Q27757; Kinase-Glo luciferase, ATP luminescence, 8 min; Potency, µM (titrated, usually from 38.3 µM), inactives show at the highest dose activity change, negative = inhibition, usual class: inhibitors; actives 0.28% (n = 200,000); AID 1379, 2008; also: % is scaled to controls: 0 for no effect and ±100 for the full control effect; nearly all actives have a fitted effect of over 60% in size
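Kinase-Glo luciferase light output from ATP and luciferin was measured with 10 uM ATP, within the enzyme's linear range. Buffer: 50 mM imidazole pH 7.2, 50 mM KCl, 7 mM MgCl2, 0.01% Tween 20, 0.05% BSA; luminescence read after 8 min at ambient temperature.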
ELG1 genotoxic: qHTS screen for small molecules that induce genotoxicity in human embryonic kidney (HEK293T) cells expressing luciferase-tagged ELG1; Potency, µM (titrated, usually from 46 µM), inactives show at the top dose activity change, positive = activation, most hits filed as activators; HEK293T ELG1-luciferase reporter, luminescence, 16 h; actives 1.3% (n = 330,000); also: % of control where 0% means no effect; nearly all actives have a fitted effect of over 60% in size
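After overnight (16 hr) compound treatment at 37 °C, ELG1-luciferase HEK293T cells were lysed with ONE-Glo; luminescence quantified 30 min later at room temperature.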
SMN2 splice enh: qHTS Assay for Enhancers of SMN2 Splice Variant Expression; HEK293 SMN2-luciferase splicing reporter, luminescence, 30-36 h; Potency, µM (series often up to 46.1 µM), for the others: top-dose activity change, positive = activation, usual class: activators; actives 2.8% (n = 210,000); AID 1458, 2008; also: % of control where 0% means no effect; nearly all actives have a fitted effect of over 55% in size
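HEK293 cells carry an SMN2 minigene-luciferase reporter in which exon 7 inclusion puts luciferase in frame. Cells were seeded at 2000 cells/well, attached for 10-12 hours, then exposed to compounds for 30-36 hours at 37C before ONE-Glo luminescence.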
Active calls of the source: *. Shown are actives, neighbours in structure and some others; about 7.5% of the full set was active somewhere. Calls follow the shape of the dose curve; as a rule, active = well fitted curve in the direction sought with a large enough effect; inconclusive = small, poorly fitted or top-dose-only effect, or another doubt; inactive = no such curve, though single readings can be large; an effect the other way counts as inactive or inconclusive. Potency is read from the fitted curve at half-maximal effect.

How did O=C(Nc1ccc(OC(F)F)cc1)c1cc(S(=O)(=O)N2CCCCC2)ccc1N1CCOCC1 do in these assays?
FLuc counter: -0.1%; Rab9 promoter act: 0.5%; NPC1 prom act: 0.3%; ELG1 genotoxic: 0.4%

What do the screens show for `Clc1cc(NCc2cccs2)ccc1N1CCOCC1`?
FLuc counter: inconclusive; Rab9 promoter act: inconclusive; NPC1 prom act: inconclusive; Luc counter: 1.7%; ELG1 genotoxic: 18.4µM*; SMN2 splice enh: inconclusive

How did COc1ccccc1NC(=O)c1ccc(NC(=O)CSc2nncn2C)cc1 do in these assays?
FLuc counter: -1.2%; Rab9 promoter act: -1.8%; NPC1 prom act: -2.6%; Luc counter: 1.4%; ELG1 genotoxic: 0.0%; SMN2 splice enh: 4.3%

Results for O=C(CNC(=S)NC(=O)C1CCCCC1)c1ccccc1 ?
FLuc counter: 12µM*; Rab9 promoter act: inconclusive; NPC1 prom act: 29.8%; Luc counter: -2.7%; ELG1 genotoxic: inconclusive; SMN2 splice enh: inconclusive

How did Cc1ccc(NC(=O)COC(=O)CCC2CCCC2)cc1S(=O)(=O)N1CCOCC1 do in these assays?
ELG1 genotoxic: 6.1%

How did Cc1cc(C2(c3cc(C)c(O)cc3C)OS(=O)(=O)c3ccccc32)c(C)cc1O do in these assays?
SMN2 splice enh: -8.0%

How did CCOC(=O)Nc1cc(Br)c2c(c1)OCCO2 do in these assays?
FLuc counter: inconclusive; Rab9 promoter act: 15.6%; NPC1 prom act: 17.1%; Luc counter: 0.3%; ELG1 genotoxic: 23.1µM*

What do the screens show for `CCOc1ccc(C(=O)Nc2ccccc2C(=O)O)cc1`?
FLuc counter: 0.953µM*; Rab9 promoter act: 1µM*; NPC1 prom act: 0.631µM*; Luc counter: -12.9%; ELG1 genotoxic: inconclusive; SMN2 splice enh: 8.91µM*

How did CC(=O)c1ccc(NC(=O)Cn2c3ccccc3c3nc(=O)cc(C)n32)cc1 do in these assays?
FLuc counter: 0.4%; Rab9 promoter act: 1.6%; NPC1 prom act: -0.3%; ELG1 genotoxic: 3.6%

What do the screens show for `Cc1nc(C#N)c(N/N=C/c2c(F)cccc2Cl)o1`?
FLuc counter: 23.9µM*; Rab9 promoter act: 19.1%; NPC1 prom act: 9.7%; Luc counter: -1.0%; ELG1 genotoxic: 4.6%; SMN2 splice enh: inconclusive

What do the screens show for `CCOC(=O)N1CCN(C(=O)CNC(=O)c2nn(-c3ccc(OC)c(Cl)c3)c(=O)c3ccccc23)CC1`?
FLuc counter: 4.78µM*; Rab9 promoter act: 19.4%; NPC1 prom act: 6.3%; ELG1 genotoxic: 0.7%

Results for Cc1cccc(C(=O)N2CCc3cc(CNC(=O)c4ccc(Br)o4)ccc32)c1 ?
FLuc counter: 2.6%

What do the screens show for `C(=N\Nc1nc(-c2ccccc2)cs1)/c1ccco1`?
FLuc counter: 2.69µM*; Rab9 promoter act: 3.16µM*; NPC1 prom act: 2.82µM*; Luc counter: 1.7%; ELG1 genotoxic: inconclusive; SMN2 splice enh: 14.1µM*

What do the screens show for `CC1CCN(c2ccc(C(=O)NCCc3ccccc3)cn2)CC1`?
FLuc counter: 23.9µM*; Rab9 promoter act: inconclusive; NPC1 prom act: inconclusive; Luc counter: -2.4%; ELG1 genotoxic: 15.4%; SMN2 splice enh: inconclusive

What do the screens show for `COc1cc(Cl)cc(/C=C/c2ccc3ccccc3n2)c1OC(C)=O`?
FLuc counter: 6.75µM*; Rab9 promoter act: 2.51µM*; NPC1 prom act: 2µM*; Luc counter: -3.0%; ELG1 genotoxic: inconclusive; SMN2 splice enh: 2.51µM*
